Five compounds from PubChem BioAssay can be followed below.

Calls of active or inactive are those of the source. Unless noted, no rule for the calls is given here.

Test [1] has as its system Wnt5a (protein binding on small-molecule microarray). Briefly: Wnt5a binders on small-molecule microarray, primary screen, biophysical, 635/667 nm fluorescence (AID 1142).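 Also: fluorescence read at 667 nm with signal to noise per printed feature.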 The settings on record: 635 nm fluorescence, higher = more signal.
Test [2] in a line: cell viability in Huh7 cells, primary screen, cytotoxicity control for HCV replication inhibitor project, CellTiter-Glo luminescence, basal, 48 h (AID 1143).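 Also: Huh7 hepatoma cells carrying a hepatitis C replication reporter with no stimulus; test concentration not given here.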 The settings on record: Huh7 HCV replicon, higher = more signal, called active from +8 up or from −8 down. For orientation: In ATP-based viability assays light output follows the ATP content of the culture.
Test [3] is described as follows: P. aeruginosa biofilm formation inhibitors, primary screen, PAO1 strain, BacTiter-Glo luminescence, LB-PBS (AID 1144). The settings on record: 12 h, higher = more signal.
A short description of test [4]: CREB reporter modulators without forskolin, primary screen, cell-based, PC12, CRE-LacZ reporter, unstimulated (AID 1145). As to conditions: no forskolin, luminescence, 4.5 h, higher = more signal, called active from +8 up or from −8 down.
Test [5] is described as follows: CREB reporter modulators under forskolin, primary screen, cell-based, PC12, CRE-LacZ reporter, forskolin-stimulated (AID 1146).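 Also: PC12 cells with 6xCRE LacZ reporter stimulated by forskolin 10 µM; beta-galactosidase reporter signal reflecting CREB driven transcription.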 The settings on record: luminescence, 4.5 h, higher = more signal, called active from +8 up or from −8 down.
The target in test [6] is Streptavidin (Streptomyces avidinii) (UniProt P22629). Briefly: streptavidin binders on small-molecule microarray, primary screen, artefact control for SMM compound annotation, biophysical, 635/667 nm fluorescence (AID 1147).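 Also: signal reflects streptavidin binding to arrayed compounds as a control protein.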 The settings on record: streptavidin binding, higher = more signal.
Streptavidin (Streptomyces avidinii), sequence (P22629 whole entry, looked up): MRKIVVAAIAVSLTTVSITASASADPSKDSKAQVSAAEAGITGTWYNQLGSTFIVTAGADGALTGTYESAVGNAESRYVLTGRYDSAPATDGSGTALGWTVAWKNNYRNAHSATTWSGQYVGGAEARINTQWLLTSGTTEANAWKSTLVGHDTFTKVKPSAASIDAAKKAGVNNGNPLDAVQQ
A short description of test [7]: small-molecule binders of probe aInhba, primary screen, biochemical, small-molecule microarray, 635/667 nm fluorescence (AID 1148).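 Also: score merges 667nm spot fluorescence with signal-to-noise for antibody binding to printed compounds.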 As to conditions: higher = more signal.
The target in test [8] is Torsin-1A (Homo sapiens) (UniProt O14656). Kind of test: torsin A binders from cell lysate, primary screen, small-molecule microarray, wild-type, 635/667 nm (AID 1149). As to conditions: COS7 hTOR1A-WT lysate, 635 nm fluorescence, higher = more signal.
Torsin-1A (Homo sapiens), sequence (O14656 whole entry, looked up): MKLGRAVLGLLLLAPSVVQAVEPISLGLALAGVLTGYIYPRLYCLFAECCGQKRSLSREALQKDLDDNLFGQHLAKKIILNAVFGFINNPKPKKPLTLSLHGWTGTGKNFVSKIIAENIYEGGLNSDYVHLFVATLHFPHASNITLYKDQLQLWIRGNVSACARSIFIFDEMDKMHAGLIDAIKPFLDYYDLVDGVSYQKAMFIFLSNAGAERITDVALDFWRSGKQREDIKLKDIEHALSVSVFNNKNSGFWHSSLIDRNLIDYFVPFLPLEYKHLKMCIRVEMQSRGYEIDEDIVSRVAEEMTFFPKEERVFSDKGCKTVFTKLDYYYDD
Test [9] has the same target. Briefly: small-molecule binders of mutant TOR1A in lysate, primary screen, cell lysate, small-molecule microarray, COS7 lysate, 635/667 nm fluorescence (AID 1150).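 Also: score pools 667 nm emission and signal to noise measuring lysate protein binding.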 The settings on record: COS7 hTOR1A mutant lysate, 635 nm fluorescence, higher = more signal.
Test [10] concerns Sonic hedgehog protein (Shh). Briefly: small-molecule binders of Shh protein, primary screen, biochemical, small-molecule microarray, 635/667 nm fluorescence (AID 1151).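 Also: Shh protein binding to compounds spotted on small-molecule microarray slides; score combines spot fluorescence intensity with signal-to-noise across triplicate slides.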 The settings on record: small-molecule microarray binding, 635 nm fluorescence; higher = more signal.
A short description of test [11]: E. coli DRC41 culture turbidity changes, primary screen, E. coli filamentation inducer project, strain DRC41, OD650, 48 h (AID 1152).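 Also: E. coli MC1000 strain DRC41 lacking acrAB efflux pump and sulA.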 As to conditions: E. coli DRC41 (acrAB sulA), higher = more signal, called active from +8 up or from −8 down.
Test [12] is described as follows: small-molecule binders of probe aLefty1, primary screen, biochemical, small-molecule microarray, 635/667 nm fluorescence (AID 1153).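 Also: score merges spot fluorescence with signal-to-noise ratio from the scanned slide images.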 As to conditions: higher = more signal.
Test [13] is described as follows: PSAC antagonists in infected red cells, primary screen, cell-based, P. falciparum Indochina, OD700, 1 h (AID 1154). As to conditions: P. falciparum Indochina infected RBC osmotic lysis, higher = more signal, called active from +8 up or from −8 down.
A short description of test [14]: PSAC antagonists in infected red cells, primary screen, cell-based, P. falciparum Indochina, OD700, 2 h (AID 1155).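 Also: lysis reports solute entry through the parasite surface anion channel PSAC; channel blockers reduce lysis of infected cells.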 As to conditions: P. falciparum Indochina infected erythrocytes, osmotic lysis OD700; higher = more signal, called active from +8 up or from −8 down.
Test [15] in a line: osmotic lysis modulators in infected erythrocytes, primary screen, PSAC antagonist project, cell-based, P. falciparum Indochina, OD700, 3 h (AID 1156). As to conditions: higher = more signal, called active from +8 up or from −8 down.
Test [16] is described as follows: PSAC antagonists in infected red cells, primary screen, cell-based, P. falciparum Indochina, OD700, 18 h (AID 1157). As to conditions: P. falciparum Indochina infected erythrocytes, osmotic lysis OD700, 18 h; higher = more signal, called active from +8 up or from −8 down.
Test [17] can be described thus: modulators of S6 phosphorylation in cells, primary screen, cell-based, A549, cytoblot, luminescence, serum-stimulated (AID 1158).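 Also: serum-stimulated A549 lung adenocarcinoma cells; signal is phosphorylated S6 detected by cytoblot immunostaining with HRP secondary.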 The settings on record: A549 phospho-S6 cytoblot, 5 h, higher = more signal.
Test [18] addresses NADPH oxidase 2 (Homo sapiens) (UniProt P04839). Briefly: NOX2-dependent H2O2 signal modulators, primary screen, NOX inhibitor project, cell-based, HEK293-NOX2, PMA-stimulated, Amplex Red fluorescence (AID 1159). Also: test concentration not given here. The settings on record: 45 min, higher = more signal, called active from +8 up or from −8 down.
Test [19] addresses NADPH oxidase 4 (Homo sapiens) (UniProt Q9NPH5). Kind of test: NOX4-dependent H2O2 signal modulators, primary screen, NOX inhibitor project, cell-based, HEK293-NOX4, tetracycline-induced, Amplex Red fluorescence (AID 1160). As to conditions: 45 min, higher = more signal, called active from +8 up or from −8 down.
Test [20] concerns the target NADPH oxidase 5 (Homo sapiens) (UniProt Q96PH1). Briefly: NOX5-dependent H2O2 signal modulators, primary screen, NOX inhibitor project, cell-based, HEK293-NOX5, Amplex Red fluorescence (AID 1161). As to conditions: HEK293-NOX5, ionomycin, 45 min, higher = more signal.

NADPH oxidase 4 (Homo sapiens), sequence (Q9NPH5 whole entry, looked up): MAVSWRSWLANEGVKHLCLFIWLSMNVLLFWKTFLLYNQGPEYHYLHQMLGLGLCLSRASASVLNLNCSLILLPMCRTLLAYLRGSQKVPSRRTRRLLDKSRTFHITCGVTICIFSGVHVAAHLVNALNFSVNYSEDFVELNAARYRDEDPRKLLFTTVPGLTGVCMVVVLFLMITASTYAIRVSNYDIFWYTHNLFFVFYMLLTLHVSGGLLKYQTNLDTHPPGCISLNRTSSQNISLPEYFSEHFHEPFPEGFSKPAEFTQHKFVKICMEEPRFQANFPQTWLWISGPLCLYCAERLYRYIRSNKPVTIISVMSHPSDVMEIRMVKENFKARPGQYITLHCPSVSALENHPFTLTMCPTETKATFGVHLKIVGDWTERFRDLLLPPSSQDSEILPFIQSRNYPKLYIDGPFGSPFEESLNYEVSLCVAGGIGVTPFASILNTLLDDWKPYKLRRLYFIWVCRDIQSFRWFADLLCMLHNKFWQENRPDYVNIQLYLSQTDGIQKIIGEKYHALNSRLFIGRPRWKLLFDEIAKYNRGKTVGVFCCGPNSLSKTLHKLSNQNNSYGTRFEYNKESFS
NADPH oxidase 5 (Homo sapiens), sequence (Q96PH1 whole entry, looked up): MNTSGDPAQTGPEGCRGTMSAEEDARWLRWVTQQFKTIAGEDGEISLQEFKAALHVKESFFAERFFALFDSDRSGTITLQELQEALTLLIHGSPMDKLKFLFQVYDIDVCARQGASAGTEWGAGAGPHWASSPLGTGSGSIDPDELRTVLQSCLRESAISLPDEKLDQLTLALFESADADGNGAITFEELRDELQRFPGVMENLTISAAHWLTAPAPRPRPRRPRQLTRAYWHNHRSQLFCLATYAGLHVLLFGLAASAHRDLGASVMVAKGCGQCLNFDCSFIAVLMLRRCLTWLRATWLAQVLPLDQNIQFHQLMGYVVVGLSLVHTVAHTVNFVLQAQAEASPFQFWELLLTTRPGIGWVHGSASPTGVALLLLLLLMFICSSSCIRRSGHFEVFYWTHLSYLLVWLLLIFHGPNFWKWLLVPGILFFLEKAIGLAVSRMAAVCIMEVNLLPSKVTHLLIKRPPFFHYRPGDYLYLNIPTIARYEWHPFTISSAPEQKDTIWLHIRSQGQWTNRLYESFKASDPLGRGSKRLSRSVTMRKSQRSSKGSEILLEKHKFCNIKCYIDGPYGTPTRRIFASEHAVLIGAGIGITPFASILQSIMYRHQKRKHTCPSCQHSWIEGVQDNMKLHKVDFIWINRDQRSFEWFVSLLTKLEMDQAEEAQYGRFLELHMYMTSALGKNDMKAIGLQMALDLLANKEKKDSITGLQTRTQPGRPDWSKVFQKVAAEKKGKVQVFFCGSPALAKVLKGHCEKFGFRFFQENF
NADPH oxidase 2 (Homo sapiens), sequence (P04839 whole entry, looked up): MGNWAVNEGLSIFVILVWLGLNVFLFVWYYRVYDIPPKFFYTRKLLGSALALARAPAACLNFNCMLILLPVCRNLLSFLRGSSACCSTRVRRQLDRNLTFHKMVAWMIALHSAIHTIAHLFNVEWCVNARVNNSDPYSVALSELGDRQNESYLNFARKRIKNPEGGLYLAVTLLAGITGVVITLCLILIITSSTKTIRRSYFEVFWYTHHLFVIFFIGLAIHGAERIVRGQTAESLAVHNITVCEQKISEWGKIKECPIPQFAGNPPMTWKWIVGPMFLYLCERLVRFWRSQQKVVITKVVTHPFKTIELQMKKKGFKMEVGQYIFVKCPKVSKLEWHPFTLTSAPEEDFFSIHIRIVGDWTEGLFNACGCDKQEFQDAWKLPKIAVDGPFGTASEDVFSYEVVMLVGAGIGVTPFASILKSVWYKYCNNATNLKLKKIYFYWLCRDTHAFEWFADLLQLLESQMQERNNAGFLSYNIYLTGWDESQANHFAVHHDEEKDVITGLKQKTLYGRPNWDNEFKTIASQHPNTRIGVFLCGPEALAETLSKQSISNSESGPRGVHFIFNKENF

Turning to `O=C1NC(=O)C2C1C=CC(C(O)c1ccc(-c3ccccc3)s1)N2Nc1ccc(Cl)cc1Cl` (stereo not given), the composite z-score in [1] is 0.289; in test [6], 1.34; in test [7] it was 0.0569; with Torsin-1A (Homo sapiens) [8] it was 0.344; with Torsin-1A (Homo sapiens) [9], 0.14; in test [10] it was -0.82. In test [12], this compound came in with a composite z-score of -0.141. Moreover, the z-score in test [2] was -1.1 (inactive); in test [3], -1.77 (inactive); in [4], -0.136 (inactive); in test [5], -0.128 (inactive); in test [11], -2.23 (inactive); in [13], 2.29 (inactive). Besides, the z-score in test [14] is 1.58 (inactive); in [15], -0.666 (inactive); in test [16] it was 1.07 (inactive); in test [17] it was -1.09; in [18], 0.964 (inactive); in [19], -3.15 (inactive). Also, the z-score in test [20] was -0.664.
For `C=C(CCCC)C(=O)CC[C@H](OC(=O)c1cccnc1)c1ccc(OCCO)cc1`, the composite z-score is 0.0366 in test [1]; -0.118 in [6]; 0.0903 in test [7]; 0.471 with Torsin-1A (Homo sapiens) [8]; 0.546 in the test with Torsin-1A (Homo sapiens) [9]; 0.381 in test [10]. This compound displayed a composite z-score in [12] of -0.0316. The z-score in [2] is -2.23 (inactive); in test [3] it was 0.192 (inactive); in test [4] it was 13.3 (active); in test [5], 2.15 (inactive); in test [11] it was -0.646 (inactive); in test [13], 24.3 (active). For the same compound, the z-score in [14] is 6.53 (inactive); in test [15], 1.8 (inactive); in [16] it was 1.39 (inactive); in test [17] it was 0.178; in test [18], -1.12 (inactive); in [19], 0.000526 (inactive). This compound showed a z-score in test [20] of -2.09.
In the case of `C=C(CCCC)/C(=C/C[C@H](OC(C)=O)c1ccc(OCCO)cc1)c1cnc2ccccc2c1`, the composite z-score in test [1] was 0.0824; in test [6] it was 0.535; in [7], -0.0087; with Torsin-1A (Homo sapiens) [8] it was 1.27; in the test with Torsin-1A (Homo sapiens) [9], 0.671; in test [10], 1.8. This compound had a composite z-score in test [12] of 0.0999. In addition, the z-score is -1.76 (inactive) in test [2]; -0.829 (inactive) in test [3]; 2.59 (inactive) in [4]; 1.08 (inactive) in test [5]; 0.621 (inactive) in test [11]; 22 (active) in test [13]. In addition, the z-score in [14] was 6 (inactive); in test [15], 1.23 (inactive); in test [16], 1.04 (inactive); in test [17] it was -0.1; in test [18], -2.53 (inactive); in test [19], -0.429 (inactive). In [20], this compound showed a z-score of -2.06.
For `COCCCNC(=O)[C@@]1(Cc2ccccc2CN=[N+]=[N-])N=C(c2ccc(OCCCO)cc2)O[C@H]1c1ccccc1CN=[N+]=[N-]`, the composite z-score is 1.08 in [1]; 0.521 in test [6]; -0.0195 in [7]; 0.0552 with Torsin-1A (Homo sapiens) [8]; 0.511 with Torsin-1A (Homo sapiens) [9]; -0.933 in [10]. Besides, in test [12], the composite z-score is 0.123. Further, the z-score was -5.48 (inactive) in test [2]; -1.5 (inactive) in test [3]; 0.76 (inactive) in [4]; -1.68 (inactive) in test [5]; 1.16 (inactive) in test [11]; 31.4 (active) in test [13]. Also, the z-score is 48.5 (active) in [14]; 2.97 (inactive) in test [15]; 26.4 (active) in test [16]; 2.88 in [17]; -3.05 (inactive) in [18]; -0.796 (inactive) in test [19]. For the same compound, the z-score in test [20] was -1.91.
For `CC(C)(C)OC(=O)CC[C@@]1(C(=O)N2CCCCC2)N=C(c2ccc(OCCCO)cc2)O[C@@H]1c1ccccc1`, the composite z-score in [1] is 0.94; in test [6] it was 1.82; in test [7] it was 0.283; with Torsin-1A (Homo sapiens) [8], 0.766; in the test with Torsin-1A (Homo sapiens) [9] it was 0.912; in test [10], -0.45. Further, the composite z-score in test [12] was 0.349. Moreover, the z-score in [2] was -2.99 (inactive); in test [3], -0.34 (inactive); in test [4], 1.66 (inactive); in test [5] it was 0.127 (inactive); in [11] it was -0.56 (inactive); in test [13], 26.6 (active). The z-score in test [14] was 19.2 (active); in test [15], 1.79 (inactive); in test [16], 2.14 (inactive); in test [17], -0.354; in test [18], -2.08 (inactive); in test [19], 1.7 (inactive). In [20], this compound had a z-score of 0.0911.
